# Experimental data taken from article PMC5540273 (PLoS ONE, 2017).
# Where “and” joins values, the source holds several entries; their conditions need not be identical. Equal entries are not always repeated. Where two headings read alike, the source gives them in different places.
# How the values were obtained:
# [1] = tested on: RIPK5; conditions: concentration: 1 μM, replicates: in singlicate, n = 1
# [2] = tested on: ROCK1; conditions: concentration: 1 μM, replicates: in singlicate; n = 1
# [3] = tested on: ROCK2; conditions: concentration: 1 μM, replicates: in singlicate; n = 1
# [4] = tested on: ROS1; conditions: concentration: 1 μM, replicates: in singlicate, n = 1
# [5] = tested on: RPS6KA4(Kin.Dom.1-N-terminal); conditions: concentration: 1 μM, replicates: in singlicate, n = 1
# [6] = tested on: RPS6KA4(Kin.Dom.2-C-terminal); conditions: concentration: 1 μM, replicates: in singlicate, n = 1
# [7] = tested on: RPS6KA5(Kin.Dom.1-N-terminal); conditions: concentration: 1 μM, replicates: in singlicate, n = 1
# [8] = tested on: RPS6KA5(Kin.Dom.2-C-terminal); conditions: concentration: 1 μM, replicates: in singlicate, n = 1
# [9] = tested on: T1, RSK1(Kin.Dom.1-N-terminal); conditions: concentration: 1 μM, replicates: in singlicate, n = 1
# T1 construct: gene RPS6KA1
# [10] = tested on: T2, RSK1(Kin.Dom.2-C-terminal); conditions: concentration: 1 μM, replicates: in singlicate, n = 1
# T2 construct: gene RPS6KA1
# 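Also: KINOMEscan kinase panel screen.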
SMILES,%Inh [1],%Inh [2],%Inh [3],%Inh [4],%Inh [5],%Inh [6],%Inh [7],%Inh [8],%Inh [9],%Inh [10],%Inh ([1]; 1 µM),%Inh ([4]; 1 µM),%Inh ([5]; 1 µM),%Inh ([6]; 1 µM),%Inh ([7]; 1 µM),%Inh ([8]; 1 µM),%Inh ([9]; 1 µM),%Inh ([10]; 1 µM)
COc1cc2ncn(-c3cc(OCc4sccc4Cl)c(C(N)=O)s3)c2cc1OC [GSK448459],0%,26%,23%,6%,13%,0%,5%,0%,12%,0%,–,–,–,–,–,–,–,–
CCn1cnc2c(N)ncnc21 [GW345098],38%,12%,22%,0%,5%,25%,0%,0%,7%,11%,–,–,–,–,–,–,–,–
O=C(NCCNc1ccnc(Nc2ccc(F)cc2)n1)Nc1ccccc1F [GSK1379880],0%,40%,9%,0%,4%,0%,0%,15%,1%,0%,–,–,–,–,–,–,–,–
N#Cc1c(N2CCOCC2)sc(-c2ccn[nH]2)c1-c1ccc(Cl)cc1,15%,11%,0%,8%,0%,3%,0%,7%,17%,18%,–,–,–,–,–,–,–,–
NCC(NC(=O)c1cc(-c2cn[nH]c2)c(-c2ccnc3[nH]ccc23)s1)c1ccccc1.O=C(O)C(F)(F)F.O=C(O)C(F)(F)F (centres unmarked) [GSK1325775],16%,100%,99.9%,0%,47%,43%,13%,60%,24%,5%,–,–,–,–,–,–,–,–
Cc1ccc(NC(=O)c2ccnc(N3CCN(C)CC3)c2)cc1-c1ccc(C(=O)NCC2CC2)cc1 [GW775604],0%,41%,0%,0%,10%,0%,0%,0%,0%,0%,–,–,–,–,–,–,–,–
Cc1cccc(-c2nc(Nc3ccc4ncsc4c3)c3ccccc3n2)n1 [GW867588],24%,45%,13%,17%,30%,0%,0%,8%,0%,16%,–,–,–,–,–,–,–,–
NS(=O)(=O)c1cccc(-c2ccc3nccc(-c4cccc(S(N)(=O)=O)c4)c3c2)c1 [GW867253],11%,37%,37%,0%,0%,0%,4%,7%,0%,23%,–,–,–,–,–,–,–,–
CC(C)Oc1ccc2c(-c3ccnc(Nc4ccc(N5CCN(C)CC5)cc4)n3)cnn2n1 [GW696155],77%,98.8%,99.7%,51%,0%,99.8%,0%,98.9%,34%,90%,–,–,–,–,–,–,–,–
COc1ccc(COc2cc(-n3cnc4ccccc43)sc2C(N)=O)cc1 [GSK1024304],0%,9%,20%,0%,0%,0%,3%,13%,6%,0%,–,–,–,–,–,–,–,–
CSc1ccc(-c2cc3ncnc(SCC(=O)O)c3s2)cc1,0%,0%,0%,3%,0%,0%,0%,0%,9%,12%,–,–,–,–,–,–,–,–
Cn1cc(-c2ccc3c(c2)CCN3C(=O)Cc2ccccc2Cl)c2c(N)ncnc21 [GSK2608885],13%,1%,0%,86%,36%,0%,32%,3%,99.2%,30%,–,–,–,–,–,–,–,–
COc1cc2c(cc1OC[C@@H](O)CO)ncc1c3ccc(C#N)cc3[nH]c21,7%,91.1%,96.9%,0%,0%,9%,0%,26%,33%,17%,–,–,–,–,–,–,–,–
[2H]C([2H])(c1cccc(C(F)(F)F)c1C)n1ccn2c(=O)nc(N3CCOCC3)cc12 [GSK2336394],0%,8%,0%,22%,17%,0%,2%,0%,5%,0%,–,–,–,–,–,–,–,–
Cc1nnc(-c2ccc3occ(-c4ccc(C(C)O)cc4)c3c2)o1 (centres unmarked),0%,5%,0%,0%,9%,25%,20%,0%,9%,1%,–,–,–,–,–,–,–,–
O=C(NOCC1CC1)c1ccc(F)c(F)c1Nc1ccc(I)cc1Cl,0%,0%,0%,0%,0%,0%,0%,0%,0%,6%,–,–,–,–,–,–,–,–
CN(C1=C(c2ccccc2)C(=O)NC1=O)c1ccccc1 [SB-334860],15%,0%,0%,4%,10%,0%,7%,12%,4%,13%,–,–,–,–,–,–,–,–
NCCNS(=O)(=O)c1ccc(-c2ccnc3[nH]ccc23)cc1 [GSK977617],–,–,99.8%,–,–,–,–,–,–,–,3% and 0%,65% and 43%,48% and 33%,99.2% and 98.5%,47% and 33%,97.6% and 94.8%,62% and 27%,63% and 41%
COCCNC(=O)c1ccc(-c2cc(C(=O)NC3CC3)cc(F)c2C)cc1 [GW868318],38%,37%,47%,5%,36%,6%,18%,21%,21%,18%,–,–,–,–,–,–,–,–
O=C(Nc1cccc(-c2nn3ncccc3c2-c2ccnc(Nc3cccc(C(F)(F)F)c3)n2)c1)c1c(F)cccc1F [GSK299495],0%,12%,16%,0%,2%,0%,23%,5%,97.4%,0%,–,–,–,–,–,–,–,–
O=C(Nc1n[nH]c2cc(-c3cccc(F)c3)ccc12)C1CC1 [SB-735464],23%,18%,4%,16%,0%,9%,0%,24%,1%,26%,–,–,–,–,–,–,–,–

SMILES,%Inh [1],%Inh [2],%Inh [3],%Inh [4],%Inh [5],%Inh [6],%Inh [7],%Inh [8],%Inh [9],%Inh [10],%Inh ([1]; 1 µM),%Inh ([4]; 1 µM),%Inh ([5]; 1 µM),%Inh ([6]; 1 µM),%Inh ([7]; 1 µM),%Inh ([8]; 1 µM),%Inh ([9]; 1 µM),%Inh ([10]; 1 µM)
NS(=O)(=O)c1cccc(-c2ccc3ncc(N4CCOCC4)nc3c2)c1 [GSK1535721],8%,0%,0%,2%,4%,0%,8%,13%,0%,6%,–,–,–,–,–,–,–,–
CN(C(=O)c1ccc(-c2cc(-c3c[nH]nc3-c3ccccn3)ccn2)cc1)C1CCOCC1 [GW810083],0%,31%,20%,0%,0%,0%,0%,0%,0%,0%,–,–,–,–,–,–,–,–
Cc1cccc(-c2nc(-c3ccc(S(C)(=O)=O)cc3)sc2-c2ccncc2)c1,18%,16%,0%,23%,0%,3%,11%,9%,0%,34%,–,–,–,–,–,–,–,–
Cc1c2ccc(N(C)c3ccnc(Nc4cccc(S(N)(=O)=O)c4)n3)cc2nn1Cc1ccccc1.Cl.Cl [GW787226],28%,48%,0%,62%,18%,0%,0%,0%,0%,19%,–,–,–,–,–,–,–,–
c1ccc(-c2n[nH]cc2-c2ccnc3ccccc23)nc1 [GW271431],0%,0%,0%,28%,11%,0%,9%,4%,21%,12%,–,–,–,–,–,–,–,–
Cc1ccc(C(=O)NCC(N)=O)cc1-n1c(C)cc(OCc2ccc(F)cc2F)c(Br)c1=O,0%,0%,0%,20%,0%,0%,20%,15%,3%,0%,–,–,–,–,–,–,–,–
COc1ccc(CNC(=O)NC2CCN(c3ccnc(Nc4ccc(OC)cc4)n3)C2)cc1 (centres unmarked) [GSK1379727],55%,40%,40%,0%,0%,0%,7%,0%,0%,0%,–,–,–,–,–,–,–,–
CN1c2ccc(CNc3ccc(F)cc3)cc2-c2c(cnn2C)S1(=O)=O,4%,0%,0%,4%,0%,0%,0%,0%,0%,14%,–,–,–,–,–,–,–,–
CNc1ncnc2[nH]ncc12 [SKF-18355],8%,91.5%,84%,0%,23%,0%,0%,17%,0%,15%,–,–,–,–,–,–,–,–
Cc1nnc(-c2ccc3ncc(-c4ccc(S(C)=O)cc4)n3c2)o1 (centres unmarked),21%,28%,9%,0%,0%,9%,0%,2%,0%,27%,–,–,–,–,–,–,–,–
O=C1NC(=O)C(N2CCc3ccccc32)=C1c1cccc(Cl)c1 [SB-408010],9%,0%,0%,0%,4%,0%,9%,0%,0%,11%,–,–,–,–,–,–,–,–
CCCCCc1nc2c(N)ncnc2n1CCCCC [SKF-97255],8%,90.1%,59%,1%,6%,0%,14%,9%,8%,11%,–,–,–,–,–,–,–,–
CC(=O)Nc1ccc(COc2ccc(Nc3ccnc4cc(-c5ccccn5)ccc34)cc2)cc1.Cl [GW440148],0%,14%,7%,0%,0%,0%,1%,20%,7%,33%,–,–,–,–,–,–,–,–
O=c1cc(N2CCOCC2)nc2n(Cc3cccc(F)c3)ccn12 [GSK2297430],0%,0%,27%,24%,19%,0%,26%,0%,0%,0%,–,–,–,–,–,–,–,–
Cc1cn2c(=O)cc(N3CCOCC3)nc2n1Cc1cccc(Cl)c1Cl [GSK2334006],0%,33%,30%,15%,27%,0%,24%,6%,0%,5%,–,–,–,–,–,–,–,–
c1ccc(-c2cc(-c3c[nH]nc3-c3ccccn3)ccn2)cc1 [GW576604],0%,10%,30%,21%,0%,0%,0%,3%,0%,1%,–,–,–,–,–,–,–,–
Nc1nc(-c2ccc3c(N)n[nH]c3c2)cc(N2CCCC2)n1 [GSK2227430],0%,2%,0%,0%,0%,0%,10%,0%,9%,0%,–,–,–,–,–,–,–,–
CC(C)(C)n1cnc2c(N)ncnc21 [SKF-97359],0%,52%,33%,64%,10%,0%,0%,0%,0%,80%,–,–,–,–,–,–,–,–
Cc1c(Cn2c(C)nn3c(=O)cc(N4CCOC(C)C4)nc23)cccc1C(F)(F)F (centres unmarked) [GSK2344444],0%,0%,10%,14%,21%,0%,0%,0%,0%,6%,–,–,–,–,–,–,–,–
COc1ccc(Nc2nccc(N3CCC(NC(=O)Nc4cccc(C(C)=O)c4)C3)n2)cc1 (centres unmarked) [GSK1379731],0%,25%,0%,4%,2%,0%,0%,0%,0%,0%,–,–,–,–,–,–,–,–
COC(=O)Nc1nc2cc(Oc3ccc(NC(=O)Nc4cc(F)ccc4F)cc3)ccc2[nH]1.Cl [GW701424],0%,52%,67%,0%,0%,0%,24%,43%,0%,0%,–,–,–,–,–,–,–,–
